{
  "source": "PubChem BioAssay (NCI)",
  "note": "Values joined by “and” are separate entries in the source; they are usually repeats but may differ in a detail not shown here. Identical values can stand only once. This is part of a sample that, as a whole, favours compounds with a hit. Of some 83,000 tested, about 20% had one in any assay.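 Step 1: grow cells in 96-well plates. Step 2: add test compound at a single concentration. Step 3: incubate 48 h. Step 4: record percent growth.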 Active and inactive are the calls of the source. Rule for the calls: active = growth percent below 10; inactive = the rest.",
  "data": [
    {"tested_on": "HL-60(TB) leukemia", "experiment": "NCI-60 one-dose screen, 48 h (100 = growth as untreated, 0 = no growth, -100 = all killed)", "conditions": "10 µM unless noted", "values": [
      {"smiles": "CN(C)CCCOc1cccc(NC2=C(Cl)C(=O)C(Nc3cccc(OCCCN(C)C)c3)=C(Cl)C2=O)c1", "growth": "-53.2% (active)"},
      {"smiles": "CC/C(=C(/c1ccc(OCCN(C)C)cc1)c1ccc(OC(=O)CCCCCCCCC(=O)c2c(C)[nH]c(/C=C3\\N=C(c4ccc[nH]4)C=C3OC)c2C)cc1)c1ccccc1", "growth": "76.7% (inactive)"},
      {"smiles": "CCOC(=O)c1cc(-c2ccc([N+](=O)[O-])cc2)n(-c2ccc(C(=O)O)c(O)c2)c1C", "growth": "31% (inactive)"},
      {"smiles": "COc1ccc(-c2nn(-c3ccccc3)cc2/C=C2\\SC(=O)NC2=O)cc1", "growth": "88.2% (inactive)"},
      {"smiles": "O=C(CN1CCN(c2cc3c(cc2F)c(=O)c(C(=O)N/N=C/c2ccccc2O)cn3C2CC2)CC1)N/N=C\\c1ccccc1O", "growth": "1.69% (active)"},
      {"smiles": "CSc1nc(N)nc2c1ncn2C", "growth": "75.8% (inactive)"},
      {"smiles": "Cn1cc(-c2noc(-c3cn(C)c4ncc(F)cc34)n2)c2ccccc21", "growth": "85.5% (inactive)"},
      {"smiles": "Nc1c(C(=O)Nc2cccc(Br)c2)sc2nc3c(cc12)C(O)CCC3", "note": "(centres undefined)", "growth": "-2.37% (active)"},
      {"smiles": "O=C(Nc1cccc(-n2cc(-c3ccncc3)c(-c3ccc(O)c(Cl)c3)n2)c1)Nc1cccc(C(F)(F)F)c1", "growth": "-11.6% (active)"},
      {"smiles": "N=C(N=C(N)N)N1CCOCC1", "growth": "100% (inactive) and 99.1% (inactive)"},
      {"smiles": "COc1ccc(-c2csc(NC(=O)CN3CCN(c4cc5c(cc4F)c(=O)c(C(=O)O)cn5C4CC4)CC3)n2)cc1", "growth": "-25% (active)"},
      {"smiles": "Cc1nc(N)sc1-c1ccnc(Nc2ccc(N3CCOCC3)cc2)n1", "growth": "43.9% (inactive)"},
      {"smiles": "CCN1Cc2c(/C=C/c3ccccc3)nc3ccc(OC)cc3c2N(c2cccc(Cl)c2)C1", "growth": "23.6% (inactive)"},
      {"smiles": "COc1cc(OC)cc(-c2cncn2-c2ccc(-c3nc4cc(OC)cc(OC)c4s3)cc2)c1", "growth": "41% (inactive)"},
      {"smiles": "O=C(N/N=C/c1ccc(F)cc1)c1ccc(C(F)(F)F)nc1Nc1cccc(C(F)(F)F)c1", "growth": "-37.2% (active)"},
      {"smiles": "Cc1ccc(NC(=O)CN2CCOCC2)cc1Cl", "growth": "74.2% (inactive)"},
      {"smiles": "COc1ccc(/C(=N/O)c2cc(F)c(F)c(OC)c2F)cc1O", "growth": "-5.23% (active)"},
      {"smiles": "O=C1C=CC(=O)N1c1ccc(N2C(=O)C=CC2=O)cc1", "growth": "-50.6% (active)"},
      {"smiles": "O=C1C=CC[C@H](/C=C/c2ccccc2)O1", "growth": "13.5% (inactive) and -34.5% (active)"},
      {"smiles": "COc1cc2c(cc1OC)C(Cc1cc(OC)c(OC)cc1[N+](=O)[O-])=NCC2", "growth": "63.1% (inactive)"},
      {"smiles": "COc1cccc(CNc2ncnc3c2ncn3C2OC(CO)C(O)C2O)c1O", "note": "(centres undefined)", "growth": "-47% (active)"},
      {"smiles": "Nc1cc(N)c(S(=O)(=O)O)cc1N=Nc1cc([N+](=O)[O-])ccc1O", "growth": "92.5% (inactive)"},
      {"smiles": "N#C/C(=N\\Nc1ccc(Cl)cc1)C(=O)C1CC1", "growth": "62.8% (inactive)"},
      {"smiles": "COc1ccc(-c2n[nH]nc2-c2cc(OC)c(OC)c(OC)c2)cc1", "growth": "-8.64% (active)"},
      {"smiles": "O=C(Nc1ccc(Cl)c(C(F)(F)F)c1)Nc1ccc(-c2cccnc2)cc1N1CCC(CO)CC1", "growth": "-6.89% (active)"},
      {"smiles": "Cn1cc([C@@H]2Nc3ccc4[nH]ncc4c3[C@H]3[C@H]4CCC(C4)[C@H]32)c(C(F)(F)F)n1", "growth": "7.12% (active)"},
      {"smiles": "COc1ccc(-c2csc(N(C(=O)N3CCN(c4cc5c(cc4F)c(=O)c(C(=O)O)cn5C4CC4)CC3)c3ccccc3)n2)cc1", "growth": "-29.6% (active)"},
      {"smiles": "COc1ccccc1S(=O)Nc1ccccc1", "note": "(centres undefined)", "growth": "91.5% (inactive)"},
      {"smiles": "Cc1oc2c(C(=O)N/N=C\\c3ccc(O)cc3O)c[nH]c2c1C", "growth": "-9.06% (active)"},
      {"smiles": "O=C1N(Cc2ccccc2Cl)c2ccccc2C12NN=C(c1cccc(Cl)c1)S2", "note": "(centres undefined)", "growth": "28.7% (inactive)"},
      {"smiles": "COc1ccc(/C=N\\NC(=O)CN2CCN(c3cc4c(cc3F)c(=O)c(C(=O)N/N=C/c3ccc(OC)c(OC)c3)cn4C3CC3)CC2)cc1OC", "growth": "1.29% (active)"},
      {"smiles": "O=C(CSc1nc(-c2ccccc2)[nH]c1S(=O)(=O)c1ccccc1)NC1CC1", "growth": "101% (inactive)"},
      {"smiles": "COc1ccc(C(=O)c2cc(OC)c3c(c2)OCO3)cc1O", "growth": "13.4% (inactive)"},
      {"smiles": "O=Cc1c(O)c2ccccc2[nH]c1=O", "growth": "126% (inactive)"},
      {"smiles": "CCOC(=O)C1CCCN1C(=O)C1(NC(C)=O)CCCC1", "note": "(centres undefined)", "growth": "98.4% (inactive)"},
      {"smiles": "O=C(NCCCN1CCOCC1)c1cccc(N2C(=O)/C(=C/c3ccc(F)cc3)SC2=S)c1", "growth": "99.6% (inactive)"},
      {"smiles": "Clc1ccc(C(Cn2ccnc2)OCc2ccsc2Cl)c(Cl)c1", "note": "(centres undefined)", "growth": "6.05% (active)"},
      {"smiles": "O=c1oc2c(cnc3ccccc32)cc1-c1ccsc1", "growth": "96.7% (inactive)"},
      {"smiles": "Cc1cc(=O)[nH]c(O)c1C#N", "growth": "109% (inactive) and 137% (inactive)"}
    ]}
  ]
}
